{"source": "PubChem BioAssay AID2551", "about": "(National Center for Advancing Translational Sciences (NCATS), 2010)", "note": "Among all 310,000 compounds or so, about 17,000 (5.5%) were called active. Inconclusive results (about 11%) are left out. Only a selection was taken, and actives are over-represented in it overall. Unmarked numbers belong to inactive results. Calls come from the whole dose curve; as a rule, active = well fitted inhibition curve with a large enough effect; inconclusive = small, poorly fitted or top-dose-only effect, or effect the other way; inactive = no such curve, though single readings can be large or run the other way. % is set by controls: 0 for no effect and ±100 for the full control effect; potency is the fitted concentration of half-maximal effect.", "data": [{"target": "Nuclear receptor ROR-gamma (Mus musculus) (UniProt P51450)", "sequence (P51450 whole entry, looked up, the tested form may be a part)": "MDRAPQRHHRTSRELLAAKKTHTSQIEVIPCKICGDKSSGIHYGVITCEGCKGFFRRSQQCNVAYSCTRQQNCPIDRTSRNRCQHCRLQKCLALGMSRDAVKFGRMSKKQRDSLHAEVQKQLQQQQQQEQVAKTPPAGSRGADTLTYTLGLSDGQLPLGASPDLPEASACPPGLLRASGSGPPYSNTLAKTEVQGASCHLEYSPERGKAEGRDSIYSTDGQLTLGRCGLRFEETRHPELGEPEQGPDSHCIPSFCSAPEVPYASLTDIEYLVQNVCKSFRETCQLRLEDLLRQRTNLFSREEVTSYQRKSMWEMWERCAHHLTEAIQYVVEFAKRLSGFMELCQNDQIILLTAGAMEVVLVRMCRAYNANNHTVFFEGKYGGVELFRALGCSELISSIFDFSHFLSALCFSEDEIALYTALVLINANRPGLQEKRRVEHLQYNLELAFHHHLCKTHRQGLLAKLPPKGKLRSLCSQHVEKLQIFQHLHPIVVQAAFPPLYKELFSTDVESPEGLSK", "assay": "qHTS for inhibitors of ROR gamma transcriptional activity; note: nearly all actives have a fitted effect of over 60% in size", "conditions": "Drosophila S2 Gal4-RORgamma UAS-luciferase reporter, 20 h; series mostly up to 53.6 µM; activity change, negative = inhibition: at the top concentration", "summary_of_the_method": "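Stable Schneider cell line, Gal4 DNA-binding domain fused to ROR gamma, UAS-luciferase. Cmpd 1 hr RT → CuSO4 700 uM final → 20 hr RT → luciferase reagent 10 min → luminescence.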", "values": [{"molecule": "O=C(c1ccc(Cl)c(S(=O)(=O)N2CCCCC2)c1)N1CCCCCC1", "activity change, negative = inhibition": "3.79%"}, {"molecule": "O=c1[nH]c2ccc(S(=O)(=O)N3CCCC3)cc2[nH]1", "activity change, negative = inhibition": "3.62%"}, {"molecule": "C(=N\\Nc1ccc2ccccc2n1)/c1ccc2c(c1)OCO2", "Potency": "8910 nM (active)"}, {"molecule": "Cc1scc(C(=O)NNC(=S)NCC(C)C)c1C", "Potency": "1780 nM (active)"}, {"molecule": "O=C(Nc1ccccc1C(=O)Nc1ccncc1)c1ccc([N+](=O)[O-])cc1", "activity change, negative = inhibition": "25.4%"}, {"molecule": "O=C(NCCOc1ccccc1)c1ccccc1", "activity change, negative = inhibition": "15.7%"}, {"molecule": "COc1ccc(NC(=S)NCCNC(C)=O)cc1", "activity change, negative = inhibition": "13.1%"}, {"molecule": "COC(=O)c1ccc(NC(=O)CSc2nnc(C3CC3)n2C)cc1", "activity change, negative = inhibition": "-18.9%"}, {"molecule": "Cc1cc(-c2nnc(SCC(=O)Nc3ccc(S(N)(=O)=O)cc3)n2N)n[nH]1", "activity change, negative = inhibition": "-28.9%"}, {"molecule": "C/C(N)=C(/C#N)C(=O)COC(=O)C1=NN(c2ccccc2)C(=O)CC1", "activity change, negative = inhibition": "10.9%"}, {"molecule": "CC(=O)c1ccc(NC(=O)c2ccc(-n3cncn3)c([N+](=O)[O-])c2)cc1", "activity change, negative = inhibition": "-17.2%"}, {"molecule": "Brc1ccc(-c2csc(N/N=C/c3ccc4c(c3)OCO4)n2)cc1", "Potency": "10000 nM (active)"}, {"molecule": "Cc1scc(C(=O)NNC(=S)NCc2ccccc2)c1C", "Potency": "2000 nM (active)"}, {"molecule": "C=CS(=O)c1sc(Cl)c(N2CCOCC2)c1[N+](=O)[O-]", "note": "(stereo not given)", "Potency": "4470 nM (active)"}, {"molecule": "CCOC(=O)C1CCN(C(=O)CN2C(=O)c3cccnc3Oc3ccc(C)cc32)CC1", "activity change, negative = inhibition": "-7.07%"}, {"molecule": "COc1ccccc1NC(=O)/C=C/C(=O)O", "activity change, negative = inhibition": "9.02%"}, {"molecule": "Cc1nc2ccccc2c(=O)n1Cc1ccc([N+](=O)[O-])cc1", "activity change, negative = inhibition": "-3.36%"}, {"molecule": "COc1cccc(N2CCN(c3ccc4nnc(CCC(=O)N5CCN(C)CC5)n4n3)CC2)c1", "activity change, negative = inhibition": "-7.9%"}, {"molecule": "CC(=O)c1cccc(NC(=S)N2CCCC2)c1", "activity change, negative = inhibition": "-4.06%"}, {"molecule": "CC1CC(C)CN(CCCNC(=O)Cn2ncc3c([nH]c4ccccc43)c2=O)C1", "note": "(stereo not given)", "activity change, negative = inhibition": "-11.2%"}, {"molecule": "CN(CC1CCCO1)S(=O)(=O)c1ccc(C(=O)Nc2ccc(F)cc2)cc1", "note": "(stereo not given)", "activity change, negative = inhibition": "17.2%"}, {"molecule": "CCOC(=O)N/N=C/c1cccnc1", "activity change, negative = inhibition": "17%"}, {"molecule": "O=S(=O)(NCc1ccc(Cl)cc1Cl)c1cccs1", "activity change, negative = inhibition": "-12.9%"}, {"molecule": "Brc1ccccc1C1N=C(c2ccccc2)NO1", "note": "(stereo not given)", "activity change, negative = inhibition": "2.38%"}, {"molecule": "CCOc1ccc(C)cc1S(=O)(=O)NC1CCCCCC1", "activity change, negative = inhibition": "1.67%"}, {"molecule": "COc1ccc(CN2CCN(Cc3ccc(OC)c(OC)c3OC)CC2)cc1", "activity change, negative = inhibition": "-0.466%"}, {"molecule": "C/C(=N\\NC(=O)c1nc(C)cc(C)n1)c1ccccc1", "activity change, negative = inhibition": "4.85%"}, {"molecule": "CC1CC(=S)Nc2ccccc2N1Cc1ccccc1", "note": "(stereo not given)", "Potency": "1410 nM (active)"}, {"molecule": "Cc1[nH]c(C)c(S(=O)(=O)N2CCN(c3cccc(C(F)(F)F)c3)CC2)c1C(=O)N1CCCCC1", "activity change, negative = inhibition": "-4.17%"}, {"molecule": "Cc1cccc(C(=O)Nc2ccccc2C(=O)NCc2cccnc2)c1", "activity change, negative = inhibition": "-0.355%"}, {"molecule": "CC(C)CC(=O)Nc1ccc(Cc2ccncc2)cc1", "activity change, negative = inhibition": "9.55%"}, {"molecule": "O=C(Cc1ccc2c(c1)CCCC2)Nc1ccccc1Cl", "activity change, negative = inhibition": "8.31%"}, {"molecule": "COc1ccc(N2CCN(C(=O)Cn3cnc4sc(C)c(S(=O)(=O)N5CCOCC5)c4c3=O)CC2)cc1", "activity change, negative = inhibition": "6.53%"}, {"molecule": "CC(C)C(=O)Nc1cccc(NC(=O)c2ccc([N+](=O)[O-])cc2Cl)c1", "activity change, negative = inhibition": "32.2%"}, {"molecule": "CCc1ccc2[nH]c(=O)c(Cc3ccccc3)c(O)c2c1", "activity change, negative = inhibition": "14.8%"}, {"molecule": "COc1cc(C(=O)Nn2c(CC(C)C)nc3ccccc3c2=O)cc(OC)c1OC", "activity change, negative = inhibition": "-37% [at 1.91 µM]"}, {"molecule": "CCOc1ccccc1NC(=O)CCc1nnc2ccc(NCc3ccco3)nn12", "activity change, negative = inhibition": "0.872%"}, {"molecule": "Cc1ccc(OCC(=O)NNC(=S)NCc2ccccc2)cc1", "Potency": "1260 nM (active)"}, {"molecule": "O=C(NC1CCN(Cc2ccccc2)CC1)c1ccccc1F", "activity change, negative = inhibition": "-14.8%"}, {"molecule": "COc1cc(/C=N/NC(=O)c2ccc(N3CCCC3=O)cc2)ccc1O", "activity change, negative = inhibition": "17%"}, {"molecule": "CN(c1ccccc1)S(=O)(=O)c1ccc(C(=O)NCCc2ccccc2)cc1", "activity change, negative = inhibition": "27.7%"}, {"molecule": "CCOc1ccc(NC(=O)c2cccc3c2C(=O)N(CC2CCCO2)C3)cc1", "note": "(stereo not given)", "activity change, negative = inhibition": "-32.5%"}, {"molecule": "O=C(N/N=C/c1ccc(OC(=O)c2ccccc2Cl)cc1)c1ccc(O)cc1", "activity change, negative = inhibition": "-20.7%"}, {"molecule": "CN(C)CCCN(C(=O)COc1ccccc1)c1nc2c(Cl)cccc2s1", "activity change, negative = inhibition": "-9.36%"}, {"molecule": "c1ccc(-c2noc(-c3cccs3)n2)nc1", "Potency": "1260 nM (active)"}, {"molecule": "CCn1c(NC(=O)c2nn(C)cc2Br)nc2ccccc21", "Potency": "2510 nM (active)"}, {"molecule": "O=C(Nc1ccccc1N1CCCC1)c1ccc2ccccc2c1", "activity change, negative = inhibition": "7%"}, {"molecule": "COc1ccc(/C=C/NC(=O)c2ccc(OC)cc2)cc1", "activity change, negative = inhibition": "-26.7% [at 10 µM]"}, {"molecule": "COc1ccc(/C(C)=N/NC(=O)c2ccc3nc[nH]c3c2)cc1", "activity change, negative = inhibition": "1.35%"}, {"molecule": "Cc1ccc(CS(=O)(=O)CCC(=O)NCc2ccc(F)cc2)cc1", "activity change, negative = inhibition": "13.8%"}, {"molecule": "CC(C)=CCCC(C)CN1CCC(n2nccc2NC(=O)c2ccccc2)CC1", "note": "(stereo not given)", "activity change, negative = inhibition": "-1.04%"}, {"molecule": "Cc1cc(CN(C)C(=O)c2cc(COc3ccc(C)c(C)c3)on2)n[nH]1", "activity change, negative = inhibition": "-24%"}, {"molecule": "CCCNC(=O)c1c(N)n(-c2ccc(S(N)(=O)=O)cc2)c2nc3ccccc3nc12", "Potency": "12600 nM (active)"}, {"molecule": "Cc1ccc2nc(-c3ccncc3)cc(C(=O)Nc3ccncc3)c2c1", "activity change, negative = inhibition": "-21.9%"}, {"molecule": "CN1CCN(Cc2nc3cc(NC(=O)COc4ccc([N+](=O)[O-])cc4)ccc3n2C)CC1", "activity change, negative = inhibition": "-7.74%"}]}]}
